Measured values from PubChem BioAssay.
Activity calls are given as the source filed them. Rule as the data show it, unless noted: active = inhibition above about 30%; inactive = the rest.

Columns and labels:
[1] = biological target: Nuclear receptor coactivator 3 (Homo sapiens) (UniProt Q9Y6Q9); assay: SRC3 coactivator transcriptional activity inhibitors, confirmation, cell-based, luminescence, quadruplicate (AID 588792;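 active = mean inhibition over 43.08%, the solvent-only control mean plus 3 SD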;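 also: 0% = DMSO treated cells and 100% = gossypol at 36 µM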); settings: HEK293 GAL4-SRC3 luciferase reporter, at 3.6 µM, stronger effect = higher value
Nuclear receptor coactivator 3 (Homo sapiens), sequence (Q9Y6Q9 whole entry, looked up, the tested form may be a part): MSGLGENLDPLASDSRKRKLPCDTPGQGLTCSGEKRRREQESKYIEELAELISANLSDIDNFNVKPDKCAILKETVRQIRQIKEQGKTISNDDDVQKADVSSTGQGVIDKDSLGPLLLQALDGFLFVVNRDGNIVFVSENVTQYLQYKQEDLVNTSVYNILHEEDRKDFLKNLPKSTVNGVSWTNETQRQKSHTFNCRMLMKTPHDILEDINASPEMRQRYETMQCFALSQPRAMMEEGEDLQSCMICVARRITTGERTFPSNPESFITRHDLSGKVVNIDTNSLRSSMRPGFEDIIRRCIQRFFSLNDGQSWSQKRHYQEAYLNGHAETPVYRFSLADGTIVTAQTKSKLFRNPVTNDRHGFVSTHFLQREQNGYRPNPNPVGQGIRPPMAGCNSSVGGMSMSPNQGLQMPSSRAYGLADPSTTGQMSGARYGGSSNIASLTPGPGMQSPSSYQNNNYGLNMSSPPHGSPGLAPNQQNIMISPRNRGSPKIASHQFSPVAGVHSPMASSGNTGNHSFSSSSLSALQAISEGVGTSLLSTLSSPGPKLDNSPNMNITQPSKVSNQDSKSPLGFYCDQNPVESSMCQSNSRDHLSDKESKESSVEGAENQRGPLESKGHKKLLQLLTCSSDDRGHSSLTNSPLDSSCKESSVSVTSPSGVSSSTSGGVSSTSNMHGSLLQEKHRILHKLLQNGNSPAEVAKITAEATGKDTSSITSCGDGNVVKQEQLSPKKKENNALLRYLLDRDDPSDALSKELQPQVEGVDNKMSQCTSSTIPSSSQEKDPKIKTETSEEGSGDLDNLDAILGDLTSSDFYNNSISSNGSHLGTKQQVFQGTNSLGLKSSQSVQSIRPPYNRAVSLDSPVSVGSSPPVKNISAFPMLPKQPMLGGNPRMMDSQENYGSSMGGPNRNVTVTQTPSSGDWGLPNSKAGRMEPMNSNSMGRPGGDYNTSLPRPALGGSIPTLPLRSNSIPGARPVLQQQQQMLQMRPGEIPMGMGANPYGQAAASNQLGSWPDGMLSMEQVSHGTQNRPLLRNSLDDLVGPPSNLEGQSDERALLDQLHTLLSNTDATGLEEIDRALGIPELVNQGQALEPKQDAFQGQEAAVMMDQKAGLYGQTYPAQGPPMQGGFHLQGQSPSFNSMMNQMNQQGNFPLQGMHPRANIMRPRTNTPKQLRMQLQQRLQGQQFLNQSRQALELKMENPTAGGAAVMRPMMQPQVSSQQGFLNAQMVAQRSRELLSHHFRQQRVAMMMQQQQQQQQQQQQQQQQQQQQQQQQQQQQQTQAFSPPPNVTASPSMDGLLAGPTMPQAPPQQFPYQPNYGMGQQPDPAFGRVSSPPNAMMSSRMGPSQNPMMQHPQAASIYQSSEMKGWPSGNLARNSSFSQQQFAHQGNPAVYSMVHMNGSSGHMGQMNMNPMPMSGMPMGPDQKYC

[2] = tested on: transactivating tegument protein VP16 (Human herpesvirus 1), Gal4-VP16 luciferase reporter; assay: VP16 transactivation inhibitors, counter-screen for SRC3 inhibitor project, cell-based, luminescence, high throughput (AID 588794); settings: mammalian cells, VP16-driven luciferase reporter luminescence; at 3.6 µM; stronger effect = higher value
[3] = biological target: Nuclear receptor coactivator 1 (Homo sapiens) (UniProt Q15788); assay: SRC1 coactivator transcriptional activity inhibitors, confirmation, cell-based, luminescence, quadruplicate (AID 588820;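 active = mean inhibition above 46.68%, the untreated control wells mean plus 3 SD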;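 also: 0% = DMSO wells and 100% = gossypol 36 µM treated wells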); settings: HEK293 GAL4-SRC1 luciferase reporter, at 3.6 µM, stronger effect = higher value
Nuclear receptor coactivator 1 (Homo sapiens), sequence (Q15788 whole entry, looked up, the tested form may be a part): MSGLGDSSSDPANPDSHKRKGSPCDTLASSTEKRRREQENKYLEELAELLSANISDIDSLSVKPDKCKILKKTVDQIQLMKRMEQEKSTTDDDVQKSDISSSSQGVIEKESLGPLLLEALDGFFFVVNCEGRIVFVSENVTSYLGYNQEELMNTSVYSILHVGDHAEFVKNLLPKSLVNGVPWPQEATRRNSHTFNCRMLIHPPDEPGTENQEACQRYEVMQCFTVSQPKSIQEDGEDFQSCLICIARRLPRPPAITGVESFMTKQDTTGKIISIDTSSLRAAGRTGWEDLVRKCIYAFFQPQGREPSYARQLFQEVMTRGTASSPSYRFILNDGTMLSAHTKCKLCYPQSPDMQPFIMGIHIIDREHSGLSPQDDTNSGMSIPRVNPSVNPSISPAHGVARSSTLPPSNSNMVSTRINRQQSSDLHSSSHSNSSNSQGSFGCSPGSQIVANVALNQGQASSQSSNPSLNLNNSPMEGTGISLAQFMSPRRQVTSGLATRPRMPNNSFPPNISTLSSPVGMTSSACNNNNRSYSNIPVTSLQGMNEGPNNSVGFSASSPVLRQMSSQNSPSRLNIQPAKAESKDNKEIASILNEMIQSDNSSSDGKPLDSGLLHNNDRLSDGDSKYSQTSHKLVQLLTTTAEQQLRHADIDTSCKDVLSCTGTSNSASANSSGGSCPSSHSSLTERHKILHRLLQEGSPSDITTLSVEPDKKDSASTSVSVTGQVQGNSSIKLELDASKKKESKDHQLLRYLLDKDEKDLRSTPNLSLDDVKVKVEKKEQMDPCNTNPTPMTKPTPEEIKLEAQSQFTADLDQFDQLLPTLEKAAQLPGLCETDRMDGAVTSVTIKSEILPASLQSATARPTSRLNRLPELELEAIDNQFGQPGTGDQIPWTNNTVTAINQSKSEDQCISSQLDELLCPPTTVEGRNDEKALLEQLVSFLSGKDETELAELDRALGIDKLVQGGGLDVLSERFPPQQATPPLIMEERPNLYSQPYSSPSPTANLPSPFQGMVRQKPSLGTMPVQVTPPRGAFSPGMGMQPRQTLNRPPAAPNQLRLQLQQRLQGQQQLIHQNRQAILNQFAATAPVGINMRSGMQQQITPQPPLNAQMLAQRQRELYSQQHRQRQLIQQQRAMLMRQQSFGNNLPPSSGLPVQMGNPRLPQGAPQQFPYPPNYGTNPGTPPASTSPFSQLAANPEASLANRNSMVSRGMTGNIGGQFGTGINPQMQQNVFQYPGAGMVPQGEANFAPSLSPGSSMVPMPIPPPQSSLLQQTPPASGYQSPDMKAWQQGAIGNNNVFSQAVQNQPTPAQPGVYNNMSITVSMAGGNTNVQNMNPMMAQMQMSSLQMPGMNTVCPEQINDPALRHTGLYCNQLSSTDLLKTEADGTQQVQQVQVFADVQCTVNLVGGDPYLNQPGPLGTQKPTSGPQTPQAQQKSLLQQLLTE

[4] = VP16 transactivation inhibitors, counter-screen for SRC1 inhibitor project, cell-based, luminescence, high throughput (AID 588824; in the data active = inhibition above about 25%); settings: cell-based VP16 transactivation luciferase luminescence; at 3.6 µM; stronger effect = higher value
[5] = StAR promoter reporter inhibitors, counter-screen for LRH-1 inverse agonist project, cell-based, luminescence, high throughput (AID 651611; in the data active = inhibition above about 28%); settings: StAR promoter luciferase reporter counterscreen, at 3.6 µM, stronger effect = higher value
[6] = biological target: Nuclear receptor subfamily 5 group A member 2 (Homo sapiens) (UniProt O00482); assay: LRH-1 (NR5A2) inverse agonists, retest, confirmation, cell-based, luminescence (AID 651613; in the data active = inhibition above about 42%;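 also: HEK293T cells co-transfected with LRH-1 and StAR promoter luciferase reporter; 0% = vehicle wells and 100% = parental cells lacking receptor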); settings: cell-based LRH-1 luciferase reporter, inverse agonism; at 3.6 µM; stronger effect = higher value
Nuclear receptor subfamily 5 group A member 2 (Homo sapiens), sequence (O00482 whole entry, looked up): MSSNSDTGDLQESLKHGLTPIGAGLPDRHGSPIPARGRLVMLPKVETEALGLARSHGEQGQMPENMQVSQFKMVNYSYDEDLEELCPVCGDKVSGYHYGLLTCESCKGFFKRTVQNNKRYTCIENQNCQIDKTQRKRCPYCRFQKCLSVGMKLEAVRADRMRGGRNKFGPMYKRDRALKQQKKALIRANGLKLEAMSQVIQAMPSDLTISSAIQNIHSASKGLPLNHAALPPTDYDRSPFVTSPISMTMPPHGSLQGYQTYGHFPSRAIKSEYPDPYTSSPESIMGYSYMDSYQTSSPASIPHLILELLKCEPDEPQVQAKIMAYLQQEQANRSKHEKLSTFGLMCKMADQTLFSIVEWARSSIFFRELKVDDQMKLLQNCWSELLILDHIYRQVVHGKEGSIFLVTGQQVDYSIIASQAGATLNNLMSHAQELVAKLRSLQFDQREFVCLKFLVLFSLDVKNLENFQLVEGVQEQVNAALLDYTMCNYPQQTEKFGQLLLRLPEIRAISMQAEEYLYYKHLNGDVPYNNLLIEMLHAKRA

[7] = biological target: Steroidogenic factor 1 (Homo sapiens) (UniProt Q13285); assay: SF1 (NR5A1) inverse agonists, counter-screen for LRH-1 inverse agonist project, cell-based, luminescence, high throughput (AID 651614; in the data active = inhibition above about 44%;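 also: cells cotransfected with StAR promoter reporter and SF1 expression vector; 0% = vehicle on cells with receptor and 100% = vehicle on cells lacking receptor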); settings: cell-based SF1 luciferase reporter, at 3.6 µM, stronger effect = higher value
[8] = VP16 transactivation reporter inhibitors, counter-screen for LRH-1 inverse agonist project, cell-based, luminescence, high throughput (AID 651615; in the data active = inhibition above about 33%); settings: Gal4-VP16 luciferase reporter cells, at 3.6 µM, stronger effect = higher value
[9] = tested on: transactivating tegument protein VP16 (Human herpesvirus 1); assay: VP16 transactivation reporter inhibitors, counter-screen for SRC2 inhibitor project, cell-based, luminescence, single concentration (AID 652007; in the data active = inhibition above about 36%); settings: cell-based VP16 transactivation luciferase reporter, at 8.9 µM, stronger effect = higher value
[10] = biological target: Nuclear receptor coactivator 2 (Homo sapiens) (UniProt Q15596); assay: SRC2 coactivator transcriptional activity inhibitors, confirmation, cell-based, luminescence, HEK293, triplicate (AID 652008;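 active = mean inhibition above 46.5%, the solvent-only control mean plus 3 SD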;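 also: 0% = DMSO-treated cells and 100% = Gossypol at 36 µM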); settings: HEK293 GAL4-SRC2 luciferase reporter, at 8.9 µM, stronger effect = higher value
Nuclear receptor coactivator 2 (Homo sapiens), sequence (Q15596 whole entry, looked up, the tested form may be a part): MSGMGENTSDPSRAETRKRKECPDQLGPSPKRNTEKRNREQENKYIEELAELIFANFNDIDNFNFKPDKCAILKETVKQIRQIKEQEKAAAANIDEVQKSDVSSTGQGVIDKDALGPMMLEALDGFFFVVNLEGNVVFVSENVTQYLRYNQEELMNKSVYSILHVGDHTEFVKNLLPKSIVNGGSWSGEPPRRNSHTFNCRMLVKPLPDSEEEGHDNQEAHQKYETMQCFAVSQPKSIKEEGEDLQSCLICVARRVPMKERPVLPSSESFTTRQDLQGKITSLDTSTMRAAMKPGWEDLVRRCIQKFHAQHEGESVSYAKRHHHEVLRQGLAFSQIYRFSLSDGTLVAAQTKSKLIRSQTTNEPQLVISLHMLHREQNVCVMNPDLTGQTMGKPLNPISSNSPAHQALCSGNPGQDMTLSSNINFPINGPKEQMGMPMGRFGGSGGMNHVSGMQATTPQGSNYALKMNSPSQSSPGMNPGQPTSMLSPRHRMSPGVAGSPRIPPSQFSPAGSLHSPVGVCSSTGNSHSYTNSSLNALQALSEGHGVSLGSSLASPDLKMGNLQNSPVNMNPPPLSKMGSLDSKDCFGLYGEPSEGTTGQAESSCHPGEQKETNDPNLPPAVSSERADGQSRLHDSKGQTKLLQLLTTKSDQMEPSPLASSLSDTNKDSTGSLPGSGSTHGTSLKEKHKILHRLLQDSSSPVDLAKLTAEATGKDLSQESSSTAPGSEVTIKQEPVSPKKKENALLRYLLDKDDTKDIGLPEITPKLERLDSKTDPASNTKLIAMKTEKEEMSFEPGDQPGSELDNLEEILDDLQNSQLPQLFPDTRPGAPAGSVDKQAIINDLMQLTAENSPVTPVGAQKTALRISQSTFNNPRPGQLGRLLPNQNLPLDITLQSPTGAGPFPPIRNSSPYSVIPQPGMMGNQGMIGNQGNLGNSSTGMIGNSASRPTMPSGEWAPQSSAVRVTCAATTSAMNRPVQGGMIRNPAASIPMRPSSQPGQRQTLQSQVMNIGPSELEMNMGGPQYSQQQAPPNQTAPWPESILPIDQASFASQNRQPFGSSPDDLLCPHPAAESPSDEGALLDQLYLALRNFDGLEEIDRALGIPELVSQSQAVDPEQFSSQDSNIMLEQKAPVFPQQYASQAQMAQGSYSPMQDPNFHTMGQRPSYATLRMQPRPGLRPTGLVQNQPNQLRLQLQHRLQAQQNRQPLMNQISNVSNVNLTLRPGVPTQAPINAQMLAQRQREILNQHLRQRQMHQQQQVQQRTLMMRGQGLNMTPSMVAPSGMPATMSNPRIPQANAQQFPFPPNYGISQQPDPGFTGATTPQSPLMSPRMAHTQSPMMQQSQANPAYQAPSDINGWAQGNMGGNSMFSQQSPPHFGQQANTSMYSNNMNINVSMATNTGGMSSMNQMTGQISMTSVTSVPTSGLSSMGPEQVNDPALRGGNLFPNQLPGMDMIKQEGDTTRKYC

Measured: inhibition

O=C1NC2C(=CC(O)C(O)C2O)c2cc3c(c(O)c21)OCO3 (configuration not stated)
active: [1] 97.4% | [2] 96.1% | [3] 94.7% | [4] 94.7% | [5] 95.7% | [6] 109% | [7] 98% | [8] 96% | [9] 79.3% | [10] 75.6%

CC(=O)OC[C@]12CCC(C)=C[C@H]1O[C@@H]1[C@H](O)[C@@H](OC(C)=O)[C@@]2(C)[C@]12CO2
active: [1] 98.8% | [2] 97.9% | [3] 98% | [4] 97.8% | [5] 96% | [6] 109% | [7] 98% | [8] 97.1% | [9] 78.3% | [10] 73%

C[C@@H]1O[C@@H](O[C@@H]2C=C3CCC4C(CC[C@]5(C)[C@@H](c6ccc(=O)oc6)CC[C@]45O)[C@@]3(C)CC2)[C@H](O)[C@H](O)[C@H]1O (some centres not stated)
active: [1] 97.5% | [2] 90.9% | [3] 84.9% | [4] 89.9% | [5] 97% | [6] 110% | [7] 98.9% | [8] 96.5% | [9] 74.1% | [10] 60.1%

COc1ccc(CC2C(=O)NC(C)C(=O)N(C)C3C(=O)N(C)C(Cc4ccc(O)c(c4)Oc4ccc(cc4)C3O)C(=O)NC(C)C(=O)NC(C)C(=O)N2C)cc1 (configuration not stated)
active: [1] 98.6% | [2] 96.7% | [3] 94.8% | [4] 95.5% | [6] 111% | [7] 98.8% | [9] 80.4% | [10] 77.1%

COc1ccc(C[C@H]2NC[C@H](O)[C@H]2OC(C)=O)cc1
active: [1] 98.9% | [2] 97.4% | [3] 96% | [4] 96.7% | [5] 94.4% | [6] 110% | [7] 97.7% | [8] 95.9% | [9] 79.2% | [10] 78.6%

CCC1CN2CCc3cc(OC)c(OC)cc3C2CC1CC1NCCc2c1[nH]c1ccc(O)cc21 (configuration not stated)
active: [1] 98% | [2] 96.7% | [3] 95.4% | [4] 95.9% | [5] 95.7% | [6] 110% | [7] 98.3% | [8] 98.7% | [9] 78.1% | [10] 73.4%

COc1ccc2c(c1)[nH]c1c(C)nccc12
inactive: [9] 9.1% | [10] 42.9%
active: [1] 79% | [2] 48.6% | [3] 63.4% | [4] 51.4%

NC(=S)c1cn(C2OC(CO)C(O)C2O)c2ncnc(N)c12 (configuration not stated)
active: [1] 97.4% | [2] 95.9% | [3] 89.7% | [4] 96.2% | [5] 93.2% | [6] 109% | [7] 98% | [8] 97.9% | [9] 69.4% | [10] 71.6%

CC(=O)OC1CC2(O)C3CCC4CC(O)CCC4(C)C3CCC2(C)C1C1=CC(=O)OC1 (configuration not stated)
inactive: [10] 45.1%
active: [1] 95.9% | [2] 84.3% | [3] 71.4% | [4] 83.3% | [5] 96.5% | [6] 111% | [7] 98.7% | [8] 91.9% | [9] 65.2%

C=C1C(=O)OC2CC(C)C3C=CC(=O)C3(C)C(O)C12 (configuration not stated)
active: [2] 90.7% | [4] 90.6% | [5] 62.5% | [6] 88.6% | [7] 90.1% | [8] 91.2%
inactive: [1] 38%

CC(=O)OC1CC(OC2C(O)CC(OC3C(O)CC(OC4CCC5(C)C(CCC6C5CC(O)C5(C)C(C7=CC(=O)OC7)CCC65O)C4)OC3C)OC2C)OC(C)C1OC1OC(CO)C(O)C(O)C1O (configuration not stated)
inactive: [10] 28.8%
active: [1] 97.8% | [2] 88.9% | [3] 73.8% | [4] 86.5% | [5] 95% | [6] 109% | [7] 97.9% | [8] 89.4% | [9] 64.3%

CC(C)c1oc(=O)cc2c1[C@@H](O)[C@H]1OC(=O)[C@@]3(C)C[C@@H](O)[C@@H](O)[C@@]2(C)C13 (some centres not stated)
inactive: [9] 8.02% | [10] 13.1%
active: [1] 79.4% | [2] 67.4% | [5] 84.4% | [6] 104% | [7] 90% | [8] 77.4%

c1ccc(-c2[nH]c(-c3ccccc3)[n+](CC3CO3)c2-c2ccccc2)cc1 (configuration not stated)
inactive: [1] 13.4% | [2] -0.66% | [9] 22.1% | [10] 30.2%

COC(=O)C[C@]1(C(=O)OC)CN(C#N)N(c2ccc(Cl)cc2)C12c1ccccc1-c1ccccc12
inactive: [1] 17.7%
active: [2] 63.2% | [5] 34.7% | [6] 61.1% | [7] 58.2% | [8] 69.2%

CC1CCC/C=C/C2CC(O)CC2C(O)/C=C/C(=O)O1 (configuration not stated)
active: [1] 64.7% | [2] 75% | [5] 78.9% | [6] 86.7% | [7] 80.8% | [8] 74.8%

O=c1[nH]c2ccccc2n1C1CCN(C(c2cc3ccccc3o2)c2nnnn2-c2ccc3c(c2)OCCO3)CC1 (configuration not stated)
inactive: [3] -27.1% | [4] 8.97%
